Holding throughout (test): NCI-60 one-dose screen, 48 h (100 = growth as untreated, 0 = no growth, -100 = all killed)
What all share (settings): 10 µM unless noted

Experiment [1] has as its system SR leukemia.
Experiment [2] relates to RPMI-8226 leukemia.
Experiment [3] deals with OVCAR-8 ovarian.
In experiment [4] the test system is OVCAR-5 ovarian.
In experiment [5] the test system is OVCAR-4 ovarian.
For experiment [6], the system named is SK-OV-3 ovarian.
For experiment [7], the system named is IGROV1 ovarian.
Experiment [8] relates to OVCAR-3 ovarian.
For experiment [9], the system named is HS 578T breast.
The subject of experiment [10] is NCI/ADR-RES ovarian.
Experiment [11] deals with T-47D breast.
Experiment [12] deals with BT-549 breast.
The test system of experiment [13] is MDA-MB-435 melanoma.
The subject of experiment [14] is SW-620 colon.
Experiment [15] has as its system MCF7 breast.
The subject of experiment [16] is HCT-116 colon.
Experiment [17] relates to HCC-2998 colon.
The subject of experiment [18] is KM12 colon.

Values joined by “and” are separate entries in the source; they are usually repeats but may differ in a detail not shown here. Equal values may be shown once. Compounds without any hit were thinned out: in the full panel of roughly 83,000, 20% have a hit.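 A percent growth of 40 corresponds to 60% growth inhibition; 0 means no net growth; -100 means all cells died. Active threshold: below 10.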 Active and inactive are the calls of the source.

Take `CC(=O)Nc1cc(S(=O)(=O)O)cc2cc(S(=O)(=O)O)c(N=Nc3ccccc3)c(O)c12`: the growth was 98.8% (inactive) and 92.1% (inactive) in experiment [1]; 104% (inactive) and 96.3% (inactive) in experiment [2]; 109% (inactive) and 99.5% (inactive) in [3]; 122% (inactive) and 113% (inactive) in [4]; 109% (inactive) in experiment [5]; 128% (inactive) and 104% (inactive) in experiment [6]. Also, the growth in experiment [7] was 117% (inactive) and 101% (inactive); in experiment [8] it was 121% (inactive) and 109% (inactive); in experiment [9], 92.9% (inactive) and 103% (inactive); in [10] it was 107% (inactive) and 105% (inactive); in [11] it was 109% (inactive) and 85.9% (inactive); in experiment [12] it was 107% (inactive) and 117% (inactive). The growth in [13] was 108% (inactive) and 112% (inactive); in experiment [14], 104% (inactive) and 102% (inactive); in experiment [15], 102% (inactive) and 91.9% (inactive); in experiment [16], 93.2% (inactive) and 123% (inactive); in experiment [17], 99.6% (inactive) and 99.1% (inactive); in experiment [18], 107% (inactive) and 106% (inactive).
In the case of `Cn1c(SSc2ccc(-c3cccnc3)n2C)ccc1-c1cccnc1`, the growth in experiment [1] is 86.8% (inactive) and 58.3% (inactive); in experiment [2], 96.5% (inactive) and 92.1% (inactive); in [3], 97.4% (inactive) and 103% (inactive); in [4], 141% (inactive) and 115% (inactive); in experiment [5], 80.3% (inactive) and 101% (inactive); in experiment [6] it was 131% (inactive) and 120% (inactive). For the same compound, the growth in experiment [7] is 103% (inactive) and 88.1% (inactive); in experiment [8], 98.9% (inactive) and 102% (inactive); in [9], 104% (inactive); in experiment [10] it was 103% (inactive) and 101% (inactive); in experiment [11], 83.3% (inactive) and 121% (inactive); in experiment [12], 107% (inactive) and 105% (inactive). In addition, the growth in [13] is 92.8% (inactive) and 82% (inactive); in experiment [14], 62.8% (inactive) and 11.1% (inactive); in [15], 76.4% (inactive) and 117% (inactive); in [16], 82.3% (inactive) and 99.2% (inactive); in experiment [17], 112% (inactive) and 102% (inactive); in [18], 98.5% (inactive) and 95.5% (inactive).
As for `O=[N+]([O-])c1ccc2nc3c4ccccc4c4ccccc4c3nc2c1`, the growth is 56.6% (inactive) in experiment [1]; 59.4% (inactive) in [2]; 65.9% (inactive) in experiment [3]; 91.7% (inactive) in [4]; 8.96% (active) in [5]; 100% (inactive) in experiment [6]. Besides, the growth was 58.8% (inactive) in experiment [7]; 72.9% (inactive) in experiment [8]; 79.9% (inactive) in experiment [9]; 58.9% (inactive) in [10]; 67.9% (inactive) in experiment [11]; 86.9% (inactive) in [12]. In addition, the growth was 95% (inactive) in experiment [13]; 63.4% (inactive) in [14]; 65% (inactive) in experiment [15]; 33.6% (inactive) in [16]; 89.8% (inactive) in [17]; 89.3% (inactive) in [18].
For `Oc1ccc(/C=C/c2ccccc2)cc1`, the growth in experiment [1] is 48.6% (inactive) and 69.6% (inactive); in [2] it was 61.3% (inactive) and 81.8% (inactive); in experiment [3], 66.2% (inactive) and 50.5% (inactive); in experiment [4] it was 97.5% (inactive) and 140% (inactive); in [5], 61.5% (inactive); in experiment [6], 94.8% (inactive) and 99.4% (inactive). For the same compound, the growth is 57.5% (inactive) and 59.9% (inactive) in experiment [7]; 79.1% (inactive) and 76.5% (inactive) in [8]; 86.7% (inactive) in [9]; 43.5% (inactive) and 41.6% (inactive) in [10]; 97.4% (inactive) and 92.3% (inactive) in experiment [11]; 62.6% (inactive) and 68.1% (inactive) in experiment [12]. Further, the growth in experiment [13] was 76% (inactive) and 74.8% (inactive); in [14] it was 72.1% (inactive) and 62.7% (inactive); in [15], 65% (inactive) and 75% (inactive); in experiment [16], 75.8% (inactive) and 73.8% (inactive); in experiment [17] it was 86.8% (inactive) and 86.5% (inactive); in experiment [18], 54% (inactive) and 54.6% (inactive).
Turning to `CC(C)C(=O)Nc1ccc([N+](=O)[O-])c(C(F)(F)F)c1`, the growth in experiment [1] is 76.4% (inactive) and 88.4% (inactive); in [2], 63.9% (inactive); in [3], 101% (inactive) and 56.1% (inactive); in experiment [4], 90.4% (inactive); in experiment [5], 83.1% (inactive) and 92.5% (inactive); in experiment [6], 80.2% (inactive) and 99.6% (inactive). In addition, the growth in [7] is 94.5% (inactive) and 5.73% (active); in experiment [8] it was 86.3% (inactive) and 98.2% (inactive); in [9], 101% (inactive) and 85.4% (inactive); in experiment [10], 86.2% (inactive) and 96% (inactive); in [11], 85.3% (inactive) and 89.6% (inactive); in experiment [12], 84.7% (inactive) and 85.9% (inactive). Further, the growth in experiment [14] was 93.8% (inactive) and 96.5% (inactive); in experiment [15], 102% (inactive) and 90% (inactive); in [16], 94.8% (inactive) and 92.8% (inactive); in experiment [17] it was 97.2% (inactive) and 106% (inactive); in experiment [18] it was 89.3% (inactive) and 98.4% (inactive).
As to `O=C(CN1CCN(c2cc3c(cc2F)c(=O)c(C(=O)O)cn3C2CC2)CC1)Nc1ccc(Cl)cc1`, the growth in experiment [1] was 71.1% (inactive) and 71.4% (inactive); in experiment [2], 72.2% (inactive); in experiment [3], 78.8% (inactive) and 95% (inactive); in experiment [4], 105% (inactive) and 96% (inactive); in experiment [5] it was 85.3% (inactive) and 83.2% (inactive); in [6], 63.4% (inactive) and 82.2% (inactive). Moreover, the growth is 93.8% (inactive) and 97.3% (inactive) in experiment [7]; 94.4% (inactive) and 102% (inactive) in experiment [8]; 87.7% (inactive) and 93.6% (inactive) in [9]; 101% (inactive) and 96.9% (inactive) in experiment [10]; 59.1% (inactive) and 92.4% (inactive) in experiment [11]; 55.8% (inactive) in [12]. The growth in experiment [13] was 88.4% (inactive) and 92.1% (inactive); in experiment [14], 101% (inactive) and 110% (inactive); in experiment [15], 94.3% (inactive) and 96.4% (inactive); in experiment [16], 73.1% (inactive) and 99.7% (inactive); in [17] it was 85.8% (inactive) and 103% (inactive); in experiment [18], 82.9% (inactive) and 93.9% (inactive).
`Cc1cc(N=Nc2ccc(C)c(N=Nc3cc(C)c(N)cc3N)c2)c(N)cc1N`: the growth in [1] is 97.9% (inactive) and 35.1% (inactive); in [2], 43.6% (inactive) and 88.2% (inactive); in experiment [3] it was 98.9% (inactive) and 102% (inactive); in [4], 92.5% (inactive) and 86.8% (inactive); in experiment [5] it was 86.6% (inactive) and 75.5% (inactive); in experiment [6], 91% (inactive) and 95.2% (inactive). Also, the growth in experiment [7] is 36.8% (inactive) and 53.5% (inactive); in experiment [8], 89.3% (inactive) and 63.1% (inactive); in [9], 89.4% (inactive) and 88.8% (inactive); in experiment [10], 92.4% (inactive) and 84% (inactive); in experiment [11] it was 77.5% (inactive) and 82.6% (inactive); in [12], 94.2% (inactive). Also, the growth in experiment [13] is 100% (inactive) and 12% (inactive); in experiment [14] it was 94.8% (inactive) and 48.4% (inactive); in experiment [15] it was 66.9% (inactive) and 19.4% (inactive); in experiment [16] it was 84.3% (inactive) and 58.3% (inactive); in experiment [17] it was 105% (inactive) and 91% (inactive); in experiment [18] it was 90.6% (inactive) and 39.6% (inactive).
`CC1=NN(c2ccccc2)C(=O)C1C(=O)c1ccccc1` (stereo unspecified): the growth in experiment [1] is 82.7% (inactive); in [2], 91.9% (inactive); in experiment [3] it was 88.4% (inactive); in [4], 120% (inactive); in experiment [5] it was 108% (inactive); in [6], 112% (inactive). The growth in experiment [7] is 100% (inactive); in experiment [8], 102% (inactive); in experiment [9] it was 127% (inactive); in experiment [10], 101% (inactive); in experiment [11], 86.9% (inactive); in [12] it was 103% (inactive). Moreover, the growth was 104% (inactive) in experiment [13]; 101% (inactive) in experiment [14]; 86% (inactive) in experiment [15]; 98.3% (inactive) in experiment [16]; 90.5% (inactive) in experiment [17]; 93.2% (inactive) in experiment [18].
As to `COc1cc(-c2nccc3cc4c(cc23)OCO4)cc(OC)c1OC`, the growth was 18.5% (inactive) and 35.6% (inactive) in [1]; 37.5% (inactive) in experiment [2]; 48.9% (inactive) and 35.2% (inactive) in [3]; 66.4% (inactive) and 73.5% (inactive) in experiment [4]; 79.2% (inactive) and 69% (inactive) in experiment [5]; 23.7% (inactive) and 9.08% (active) in experiment [6]. The growth is 45.8% (inactive) and 37.7% (inactive) in experiment [7]; -9.95% (active) and -25.2% (active) in experiment [8]; 18.7% (inactive) and 53.8% (inactive) in [9]; -3.6% (active) and 8.92% (active) in experiment [10]; 27.6% (inactive) and 31.9% (inactive) in experiment [11]; 56.8% (inactive) in [12]. In addition, the growth is -14.5% (active) and -22.9% (active) in experiment [13]; 16.7% (inactive) and 17.5% (inactive) in experiment [14]; 20.9% (inactive) and 16.7% (inactive) in experiment [15]; 18.7% (inactive) and 25.3% (inactive) in experiment [16]; 59.8% (inactive) and 48.4% (inactive) in experiment [17]; 32.3% (inactive) and 25% (inactive) in experiment [18].
